According to PubChem BioAssay:
A number with no mark means an inactive call. For part of these data: Results with a measured potency or affinity are listed apart. Activity calls are given as the source filed them. Unless noted, how the calls were made is not given here.

Tests used:
[1] = antimalarial activity against Dd2 strain (AID 2302;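 active means growth inhibition above 50% at the single 2 µM test dose, taken to imply half-maximal potency below 2 µM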;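 further: 0% = DMSO untreated growth and 100% = chloroquine plus artemisinin killed control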); details: P. falciparum Dd2 in RBCs, LDH growth readout, 72 h; at 2 µM; stronger effect = higher value
[2] = human hepatoma cell viability loss – ATP luminescence, cytotoxicity control for P. falciparum antimalarial project, primary screen (AID 2303;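 active means inhibition above 50%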;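 further: 0% = DMSO wells and 100% = digitonin-killed cells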); details: HepG2 viability, 24-48 h, at 10 µM, stronger effect = higher value
[3] = target: L-lactate dehydrogenase (Plasmodium falciparum (isolate CDC / Honduras)) (UniProt Q27743); assay: PfLDH activity inhibition – cell lysate, 3D7 strain, counter-screen for P. falciparum growth inhibition project (AID 2304);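 further: 0% = vehicle and 100% = reference inhibitor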; details: P. falciparum 3D7 crude extract, LDH APAD/NBT absorbance; at 2 µM; stronger effect = higher value
[4] = inhibition of 3D7 malaria parasite growth – strain 3D7 (AID 2306);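 further: 0% = DMSO wells and 100% = chloroquine plus artemisinin control wells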; details: P. falciparum 3D7 erythrocytic growth, LDH absorbance, 72 h; at 2 µM; stronger effect = higher value
[5] = target: Calcium-dependent protein kinase 1 (Plasmodium falciparum (isolate 3D7)) (UniProt P62344); assay: PfCDPK1 kinase inhibitors, biochemical, TCAMS library (AID 1159585; cut-off not given, nearly all actives have IC50 up to about 0.98 µM;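 further: inhibitors leave more ATP so luminescence rises with inhibition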); details: recombinant PfCDPK1, Kinase-Glo ATP depletion luminescence
[6] = target: Plasmodium falciparum protein kinase 6 (PK6, PF3D7_1337100) (UniProt Q8IDW1); assay: PfPK6 kinase inhibitors, biochemical, TCAMS library (AID 1159586); details: recombinant PfPK6, Kinase-Glo ATP depletion luminescence
[7] = target: Protein kinase 7 (PK7), Plasmodium falciparum 3D7 (PF3D7_0213400) (UniProt Q7YTF7); assay: inhibition of Plasmodium PK7 catalytic activity – biochemical, TCAMS antimalarial set, Kinase-Glo luminescence (AID 1159587); details: recombinant PfPK7, Kinase-Glo ATP depletion luminescence
[8] = target: Calcium-dependent protein kinase 4 (Plasmodium falciparum (isolate 3D7)) (UniProt Q8IBS5); assay: PfCDPK4 kinase inhibitors, biochemical, TCAMS library (AID 1159588; cut-off not given, nearly all actives have IC50 up to about 0.91 µM); details: recombinant PfCDPK4, Kinase-Glo ATP depletion luminescence
Chain of Calcium-dependent protein kinase 4 (Plasmodium falciparum (isolate 3D7)) (Q8IBS5 whole entry, looked up): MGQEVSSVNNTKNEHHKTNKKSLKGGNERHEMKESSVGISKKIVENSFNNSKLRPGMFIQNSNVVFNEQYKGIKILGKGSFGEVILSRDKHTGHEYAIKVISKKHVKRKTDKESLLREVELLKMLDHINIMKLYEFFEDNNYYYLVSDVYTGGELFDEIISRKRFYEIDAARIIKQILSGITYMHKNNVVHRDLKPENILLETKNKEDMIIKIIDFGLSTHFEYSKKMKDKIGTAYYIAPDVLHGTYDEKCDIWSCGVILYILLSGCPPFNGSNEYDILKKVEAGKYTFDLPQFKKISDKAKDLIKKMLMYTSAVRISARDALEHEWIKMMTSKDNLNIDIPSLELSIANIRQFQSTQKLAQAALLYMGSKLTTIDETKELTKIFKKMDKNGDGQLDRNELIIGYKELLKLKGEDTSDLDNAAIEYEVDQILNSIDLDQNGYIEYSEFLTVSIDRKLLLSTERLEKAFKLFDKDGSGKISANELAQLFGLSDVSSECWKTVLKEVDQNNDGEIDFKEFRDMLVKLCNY

Chain of L-lactate dehydrogenase (Plasmodium falciparum (isolate CDC / Honduras)) (Q27743 whole entry, looked up): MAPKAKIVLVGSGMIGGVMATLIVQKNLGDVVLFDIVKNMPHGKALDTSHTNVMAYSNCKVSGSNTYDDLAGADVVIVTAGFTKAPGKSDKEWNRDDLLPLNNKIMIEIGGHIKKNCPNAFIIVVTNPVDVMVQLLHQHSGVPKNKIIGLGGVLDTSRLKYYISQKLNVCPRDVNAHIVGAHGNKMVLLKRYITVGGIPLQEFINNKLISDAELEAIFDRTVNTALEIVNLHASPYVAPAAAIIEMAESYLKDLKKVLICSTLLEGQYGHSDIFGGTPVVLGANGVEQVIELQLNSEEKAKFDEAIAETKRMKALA
Chain of Calcium-dependent protein kinase 1 (Plasmodium falciparum (isolate 3D7)) (P62344 whole entry, looked up): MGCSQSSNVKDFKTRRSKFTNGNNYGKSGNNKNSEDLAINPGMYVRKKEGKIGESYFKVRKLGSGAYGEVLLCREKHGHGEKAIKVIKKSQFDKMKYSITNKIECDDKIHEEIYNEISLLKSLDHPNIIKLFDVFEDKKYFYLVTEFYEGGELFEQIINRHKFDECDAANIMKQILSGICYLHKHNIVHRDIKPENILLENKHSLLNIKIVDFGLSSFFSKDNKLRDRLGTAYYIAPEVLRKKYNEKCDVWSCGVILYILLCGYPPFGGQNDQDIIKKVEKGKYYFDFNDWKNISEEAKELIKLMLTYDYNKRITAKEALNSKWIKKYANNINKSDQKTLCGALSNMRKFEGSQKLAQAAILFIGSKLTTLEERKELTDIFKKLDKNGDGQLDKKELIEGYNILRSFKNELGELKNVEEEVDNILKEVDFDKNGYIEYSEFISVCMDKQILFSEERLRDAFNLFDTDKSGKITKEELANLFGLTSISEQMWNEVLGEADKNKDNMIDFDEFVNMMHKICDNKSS
Chain of Protein kinase 7 (PK7), Plasmodium falciparum 3D7 (PF3D7_0213400) (Q7YTF7 1-343): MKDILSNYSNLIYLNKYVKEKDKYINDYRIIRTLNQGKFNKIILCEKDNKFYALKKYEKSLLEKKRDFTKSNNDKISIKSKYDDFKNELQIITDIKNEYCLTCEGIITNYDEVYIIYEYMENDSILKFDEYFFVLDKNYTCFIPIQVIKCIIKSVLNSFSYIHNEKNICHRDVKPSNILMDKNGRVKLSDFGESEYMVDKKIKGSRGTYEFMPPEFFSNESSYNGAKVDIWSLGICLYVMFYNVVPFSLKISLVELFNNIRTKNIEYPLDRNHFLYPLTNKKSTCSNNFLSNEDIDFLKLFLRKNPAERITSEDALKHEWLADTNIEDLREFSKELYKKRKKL
Chain of Plasmodium falciparum protein kinase 6 (PK6, PF3D7_1337100) (Q8IDW1 1-305): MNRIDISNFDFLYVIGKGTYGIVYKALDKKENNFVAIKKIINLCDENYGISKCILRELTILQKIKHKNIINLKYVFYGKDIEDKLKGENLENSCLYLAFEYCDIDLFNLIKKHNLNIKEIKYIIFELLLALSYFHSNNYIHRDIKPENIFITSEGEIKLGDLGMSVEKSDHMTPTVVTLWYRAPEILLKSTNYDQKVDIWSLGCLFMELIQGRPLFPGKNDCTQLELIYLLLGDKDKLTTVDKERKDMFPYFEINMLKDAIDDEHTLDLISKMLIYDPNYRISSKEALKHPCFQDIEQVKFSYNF

Structure (SMILES)	growth inhibition [1]	inhibition [2]	inhibition [3] [%]	growth inhibition [4]	outcome [5]	outcome [6]	outcome [7]	outcome [8]
CC(C)(C)c1ccc2nc(-c3ccc(C(=O)NCCCc4ccccc4)cc3)[nH]c2c1	14%	11%	5	95% (active)	inactive	inactive	inactive	inactive
Cc1cccc(C)c1OC(=O)[C@@H](C)[C@@H](O)C1(Sc2ccccc2)CCN(C)CC1	92% (active)	23%	1	98% (active)	inactive	inactive	inactive	inactive
O=C(Nc1ccc2c(c1)OCO2)c1cc(-c2cccnc2)nc2ccc(Cl)cc12	41%	9%	-3	89% (active)	inactive	inactive	inactive	inactive
Cc1cc(C(=O)Nc2ccc3c(c2)CCN3C2CCN(Cc3ccc4nsnc4c3)C2)no1 (configuration not stated)	94% (active)	-1%	-1	90% (active)	inactive	inactive	inactive	inactive
CN1CCCC1CNS(=O)(=O)c1ccc(C(=O)NCC2CC2)cc1 (configuration not stated)	-7%	17%	-1	91% (active)	inactive	inactive	inactive	inactive
CN1CCN(c2ncnc3ccc(NC(=O)Nc4ccc(Cl)c(Cl)c4)cc23)CC1	89% (active)	7%	-2	100% (active)	inactive	inactive	inactive	inactive
COc1ccc(Nc2nccc(N3CCC(NS(=O)(=O)c4ccc(NC(C)=O)cc4)C3)n2)cc1 (configuration not stated)	16%	3%	-2	100% (active)	inactive	inactive	inactive	inactive
CCOc1ccc(C(=O)Nc2nonc2-c2ccc(OC)c(OC)c2)cc1	42%	7%	5	95% (active)	inactive	inactive	inactive	inactive
O=C(Nc1cccc(F)c1)N1CCC(NS(=O)(=O)c2ccc(Br)cc2)CC1	23%	4%	-1	93% (active)	inactive	inactive	inactive	inactive
NC(N)=NN=Cc1c2ccccc2c(Cl)c2ccc(Cl)cc12	89% (active)	97% (active)	8	98% (active)	inactive	inactive	inactive	inactive
COc1cc(NC(=O)c2sc(-c3ccc(Cl)cc3)cc2NC(=O)CN2CC[C@@H](O)C2)ccc1OCCN1CCCC1	79% (active)	56% (active)	6	90% (active)	inactive	inactive	inactive	inactive
COc1cccc(OC)c1CN1CCC(N(C)CCCCCCCCCN2CCC(OC(=O)Nc3ccccc3-c3ccccc3)CC2)CC1	98% (active)	100% (active)	-1	98% (active)	inactive	inactive	inactive	inactive
O=C1CCCN1CCCNCc1ccc(-c2cccc(-c3nc4ccc(F)cc4[nH]3)c2)cc1	8%	12%	-1	101% (active)	inactive	inactive	inactive	inactive
Oc1ccccc1CCNCC1CCc2ccccc2C1 (configuration not stated)	98% (active)	37%	0	98% (active)	inactive	inactive	inactive	inactive
C[C@H](CNc1ccnc(Nc2ccc3[nH]c(=O)[nH]c3c2)n1)c1ccccc1	-5%	61% (active)	-2	100% (active)	inactive	inactive	inactive	inactive
CCCCCCCCCn1c(NCc2cc(Cl)ccc2O)nc2ccccc21	92% (active)	13%	-4	97% (active)	inactive	inactive	inactive	inactive
COc1ccccc1N1CCN(CCCCN(C(=O)Nc2cccc(Cl)c2)C(=O)Nc2cccc(Cl)c2)CC1	65% (active)	4%	7	100% (active)	inactive	inactive	inactive	inactive
CN(C)CCOc1cc(NC(=O)Nc2cccc([N+](=O)[O-])c2)ccc1I	51% (active)	8%	6	102% (active)	inactive	inactive	inactive	inactive
Cc1cnc(Nc2ccccc2)nc1NCCC(=O)Nc1ccccc1	7%	10%	3	89% (active)	inactive	inactive	inactive	inactive
O=C(Nc1ccc(OC2CCN(Cc3ccc(F)cc3)C2)c(Cl)c1)c1ccoc1 (configuration not stated)	90% (active)	13%	2	90% (active)	inactive	inactive	inactive	inactive

Structure (SMILES)	growth inhibition [1]	inhibition [2]	inhibition [3] [%]	growth inhibition [4]	outcome [5]	outcome [6]	outcome [7]	outcome [8]
CS(=O)(=O)CCNCc1cccc(-c2cc3c(Nc4ccc(OCc5cccc(F)c5)c(Cl)c4)ncnc3s2)c1	97% (active)	5%	1	101% (active)	inactive	inactive	inactive	inactive
Cc1cc(N)c2cc(NC(=O)/C=C/c3ccccc3Cl)ccc2n1	98% (active)	81% (active)	-2	100% (active)	inactive	inactive	inactive	inactive
COc1ccc(CN2CCCC(Nc3ccc(F)c(F)c3)C2)c(O)c1 (configuration not stated)	83% (active)	14%	3	95% (active)	inactive	inactive	inactive	inactive
CC1=C(C(=O)Nc2ccccc2)C(c2ccc([N+](=O)[O-])cc2)n2ncc(C(=O)Nc3ccccc3)c2N1 (configuration not stated)	68% (active)	9%	-1	86% (active)	inactive	inactive	inactive	inactive
O=C(Nc1ccc(CCNCCCc2ccccc2)cc1)Nc1ccc(Cl)c(Cl)c1	99% (active)	33%	-1	100% (active)	inactive	inactive	inactive	inactive
O=C(Cc1ccccn1)Nc1cccc(-c2cccc(-c3nc4ccc(C(F)(F)F)cc4[nH]3)c2)c1	22%	26%	-2	95% (active)	inactive	inactive	inactive	inactive
COc1ccc(NC(=O)C2c3ccccc3C(=O)N(C3CCCC3)C2c2cccs2)cc1 (configuration not stated)	75% (active)	0%	-1	93% (active)	inactive	inactive	inactive	inactive
COC(=O)c1cccc(CNCc2ccc(-c3ccc(-c4nc5ccc(C(F)(F)F)cc5[nH]4)s3)cc2)c1	96% (active)	34%	-2	101% (active)	inactive	inactive	inactive	inactive
CCCCN1CCN(c2cc(NS(=O)(=O)c3cccc(C(=O)Nc4ccc(C(F)(F)F)cc4)c3)ccc2OC)CC1	7%	6%	4	99% (active)	inactive	inactive	inactive	inactive
CCN(CC)CCN(Cc1ccc(-c2ccc(C(F)(F)F)cc2)cc1)C(=O)Cn1c(CCc2cc(F)ccc2F)nc(=O)c2ccccc21	52% (active)	42%	4	98% (active)	inactive	inactive	inactive	inactive
O=C(Nc1cc(Cl)ccc1O)c1cc(-c2ccccc2O)no1	79% (active)	-7%	2	95% (active)	inactive	inactive	inactive	inactive
O=C(Nc1ccc(-c2ccc(-c3nc4ccc(C(F)(F)F)cc4[nH]3)cc2)cc1)Nc1ccc(F)c(F)c1F	100% (active)	39%	3	99% (active)	inactive	inactive	inactive	inactive
COc1ccccc1CNC(=O)c1cc(Br)cc(N2CCN(c3ccncc3)CC2)c1	76% (active)	43%	0	95% (active)	inactive	inactive	inactive	inactive
CC(=O)Nc1ccc(CNC2Cc3ccc(-c4ccc(Cl)c(Cl)c4)cc3C2)cc1 (configuration not stated)	7%	49%	-3	89% (active)	inactive	inactive	inactive	inactive
Cc1c(C)n(C2CCCCC2)c2ncnc(OC3CCN(CC(=O)N4CCCC4)CC3)c12	59% (active)	31%	-4	95% (active)	inactive	inactive	inactive	inactive
COc1ccc(-c2nc3cccnc3n2CC(=O)Nc2cc(Cl)c(Cl)cc2Cl)c(OC)c1	17%	99% (active)	1	100% (active)	inactive	inactive	inactive	inactive
O=C(Nc1ccc(Br)cc1)c1cc(Br)ccc1NS(=O)(=O)c1cc(C(F)(F)F)cc(C(F)(F)F)c1	67% (active)	68% (active)	-7	85% (active)	inactive	inactive	inactive	inactive
Nc1ncc(-c2cccc(OCc3ccccc3)c2)cc1-c1nnc2ccc(Cl)nn12	7%	-7%	-5	94% (active)	inactive	inactive	inactive	inactive
COc1ccc2nccc(NN=Cc3cccc([N+](=O)[O-])c3)c2c1	98% (active)	4%	-8	100% (active)	inactive	inactive	inactive	inactive
